From publication PMC5869772, “Quantitative profiling of BATF family proteins/JUNB/IRF hetero-trimers using Spec-seq”

What was measured:
Assay in all cases: Spec-seq (EMSA and sequencing of bound and unbound bands); 100 nM BATFx-JUNB, 1 uM dsDNA library, 50 mM K acetate, 20 mM Tris-acetate, 10 mM Mg acetate, 100 ug/ml BSA, pH 7.9, 10% glycerol, 30 min on ice; native 9% PAGE at 4 C; low values mean tight binding
Settings in all cases: protein: recombinant;recombinant; tags: N-terminal mCherry-TEV, cleaved off;C-terminal 6His; copies: 1;1; dsDNA, one strand shown
[1] = target: T1, BATF;JUNB (human;human, UniProt Q16520;P17275 1-125;148-347, |)
T1 sequence 1: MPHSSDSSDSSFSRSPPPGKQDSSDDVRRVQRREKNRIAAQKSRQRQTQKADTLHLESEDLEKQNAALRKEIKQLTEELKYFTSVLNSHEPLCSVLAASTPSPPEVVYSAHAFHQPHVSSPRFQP
T1 sequence 2: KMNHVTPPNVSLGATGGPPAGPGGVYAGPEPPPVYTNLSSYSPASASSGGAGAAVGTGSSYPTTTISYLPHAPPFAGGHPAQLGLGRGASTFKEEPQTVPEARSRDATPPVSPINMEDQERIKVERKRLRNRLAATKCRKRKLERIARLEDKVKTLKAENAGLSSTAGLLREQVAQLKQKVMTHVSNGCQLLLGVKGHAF
Summary of the method: (§1)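 The protein, at 100 nM, was incubated with 1 μM double-stranded degenerate DNA library for 30 min on ice in NEB Cutsmart buffer with 10% glycerol, then resolved by native 9% PAGE at 4 °C. Excised bound and unbound bands were PCR-barcoded and Illumina-sequenced, and each sequence's relative binding energy in kT is −ln of its bound/unbound read-count ratio.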

[2] = target: T2, BATF2 (bZIP);JUNB (human;human, UniProt Q8N1L9;P17275 1-142;148-347, |)
T2 sequence 1: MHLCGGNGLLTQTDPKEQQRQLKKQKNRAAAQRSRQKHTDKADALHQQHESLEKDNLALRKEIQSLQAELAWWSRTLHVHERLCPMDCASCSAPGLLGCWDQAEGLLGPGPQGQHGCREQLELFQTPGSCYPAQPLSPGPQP
T2 sequence 2: T1 sequence 2
Summary of the method: as §1

[3] = target: T3, BATF3;JUNB (human;human, UniProt Q9NR55;P17275 1-127;148-347, |)
T3 sequence 1: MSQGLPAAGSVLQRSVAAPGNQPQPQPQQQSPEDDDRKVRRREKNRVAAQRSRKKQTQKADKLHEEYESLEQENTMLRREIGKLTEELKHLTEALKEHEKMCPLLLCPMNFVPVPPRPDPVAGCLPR
T3 sequence 2: T1 sequence 2
Summary of the method: as §1

Sequence	binding signal [1] [kT]	binding signal [2] [kT]	binding signal [3] [kT]
GATAGTCTCATTTTCACCCCGTGAAAGTTAGTCATTGTTCCATTACAGTATCTGT	-0.763	-0.0778	-0.656
GATAGTCTCATTTTCACCCCGTGAAATCAGTCATTTGTTCCATTACAGTATCTGT	-0.312	0.249	-0.231
GATAGTCTCATTTTCACCCCGTGAAATAAGTCATTTGTTCCATTACAGTATCTGT	-0.248	0.152	-0.202
GATAGTCTCATTTTCACCCCGTGAAATGACCTCATTGTTCCATTACAGTATCTGT	-0.305	0.217	-0.817
GATAGTCTCATTTTCACCCCGTGAAAGTGGGTCATTGTTCCATTACAGTATCTGT	0.393	0.822	0.613
GATAGTCTCATTTTCACCCCGTGAAATCACTCATTTGTTCCATTACAGTATCTGT	-0.257	0.442	-0.147
GATAGTCTCATTTTCACCCCGTGAAATGTCGTCATTGTTCCATTACAGTATCTGT	-0.357	-0.113	-0.976
GATAGTCTCATTTTCACCCCGTGAAATGGCTCATTTGTTCCATTACAGTATCTGT	0.393	1.11	0.838
GATAGTCTCATTTTCACCCCGTGAAATGAGTTAATTGTTCCATTACAGTATCTGT	0.138	0.697	0.279
GATAGTCTCATTTTCACCCCGTGAAATGAGCCAGTTGTTCCATTACAGTATCTGT	0.487	1.33	1.1
GATAGTCTCATTTTCACCCCGTGAAATGAGACATTTGTTCCATTACAGTATCTGT	0.216	1.21	0.604
GATAGTCTCATTTTCACCCCGTGAAATGACTAACTTGTTCCATTACAGTATCTGT	-0.35	0.462	0.0773
GATAGTCTCATTTTCACCCCGTGAAATGACACAGTTGTTCCATTACAGTATCTGT	0.189	0.717	0.492
GATAGTCTCATTTTCACCCCGTGAAACTCAGTCATTGTTCCATTACAGTATCTGT	-0.328	0.236	0.0164
GATAGTCTCATTTTCACCCCGTGAAATGACTCCCTTGTTCCATTACAGTATCTGT	0.214	0.862	0.785
GATAGTCTCATTTTCACCCCGTGAAATGATTCATTTGTTCCATTACAGTATCTGT	-0.784	-0.369	-0.839
GATAGTCTCATTTTCACCCCGTGAAATGAGTAATTTGTTCCATTACAGTATCTGT	-0.4	0.147	-0.208
GATAGTCTCATTTTCACCCCGTGAAATGACGTGATTGTTCCATTACAGTATCTGT	-0.588	-0.181	-1.06

Sequence	binding signal [1] [kT]	binding signal [2] [kT]	binding signal [3] [kT]
GATAGTCTCATTTTCACCCCGTGAAATGAGTCACTTGTTCCATTACAGTATCTGT	-0.822	-0.342	-1.03
GATAGTCTCATTTTCACCCCGTGAAATGACACACTTGTTCCATTACAGTATCTGT	-0.0204	0.55	0.362
GATAGTCTCATTTTCACCCCGTGAAATGGCGTCATTGTTCCATTACAGTATCTGT	-0.631	-0.0754	-1.11
GATAGTCTCATTTTCACCCCGTGAAATGAGGCACTTGTTCCATTACAGTATCTGT	0.813	1.32	1.29
GATAGTCTCATTTTCACCCCGTGAAATGACGTTATTGTTCCATTACAGTATCTGT	-0.288	0.0695	-0.68
GATAGTCTCATTTTCACCCCGTGAAAGTGCGTCATTGTTCCATTACAGTATCTGT	-0.695	-0.267	-0.851
GATAGTCTCATTTTCACCCCGTGAAATGAGTCAATTGTTCCATTACAGTATCTGT	-0.554	0.156	-0.486
GATAGTCTCATTTTCACCCCGTGAAAAGACTCATTTGTTCCATTACAGTATCTGT	0.016	0.734	0.446
GATAGTCTCATTTTCACCCCGTGAAATGACTAAGTTGTTCCATTACAGTATCTGT	-0.456	0.286	-0.104
GATAGTCTCATTTTCACCCCGTGAAATCGAGTCATTGTTCCATTACAGTATCTGT	-0.54	0.0512	-0.401
GATAGTCTCATTTTCACCCCGTGAAATGACTTAGTTGTTCCATTACAGTATCTGT	0.0125	0.47	0.28
GATAGTCTCATTTTCACCCCGTGAAATGAGCCACTTGTTCCATTACAGTATCTGT	0.573	1.34	1.15
GATAGTCTCATTTTCACCCCGTGAAATTTAGTCATTGTTCCATTACAGTATCTGT	-0.725	-0.038	-0.503
GATAGTCTCATTTTCACCCCGTGAAAAGACGTCATTGTTCCATTACAGTATCTGT	-0.231	-0.0139	-0.682
GATAGTCTCATTTTCACCCCGTGAAATGAGTCGGTTGTTCCATTACAGTATCTGT	0.0858	1.07	0.619
GATAGTCTCATTTTCACCCCGTGAAATTGTGTCATTGTTCCATTACAGTATCTGT	-0.292	-0.0836	-0.677
GATAGTCTCATTTTCACCCCGTGAAATGACGTCCTTGTTCCATTACAGTATCTGT	0.097	0.602	-0.0593
